Some targets named below: HNRNPCL3/4 (Homo sapiens, UniProt O60812); ELAVL3 (Homo sapiens, UniProt Q14576); CPSF6 (Homo sapiens, UniProt Q16630); hnRNP-CL1 (Homo sapiens, UniProt O60812); EIF4B (Homo sapiens, UniProt P23588).
Common to all, as to assay: protein domain microarray probed with biotinylated miRNA; Domain array: 20 mM Tris-HCl pH 7.4, 200 mM KCl, 0.2 mM EDTA, 0.05% NP40, 2 ug/ul heparin, overnight 4 C. ORF array: PBS pH 7.0 with RNase inhibitor, 100 ng RNA; high values mean tight binding
What all share (settings): ssRNA

The target in the next experiment is T1, hnRNP-M(3) (Homo sapiens, UniProt P52272).
T1 sequence: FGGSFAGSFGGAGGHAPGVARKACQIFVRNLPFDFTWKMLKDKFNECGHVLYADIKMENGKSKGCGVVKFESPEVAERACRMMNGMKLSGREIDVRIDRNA

The next experiment addresses T2, NONO (Homo sapiens, UniProt Q15233).
T2 sequence: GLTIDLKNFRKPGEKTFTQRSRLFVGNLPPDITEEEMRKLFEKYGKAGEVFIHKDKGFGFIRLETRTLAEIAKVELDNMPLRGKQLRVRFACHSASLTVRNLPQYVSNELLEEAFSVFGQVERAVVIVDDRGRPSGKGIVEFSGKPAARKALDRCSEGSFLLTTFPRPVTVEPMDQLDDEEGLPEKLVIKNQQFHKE

For the next experiment, the target named is T3, NSAP1 (Homo sapiens, UniProt O60506).
T3 sequence: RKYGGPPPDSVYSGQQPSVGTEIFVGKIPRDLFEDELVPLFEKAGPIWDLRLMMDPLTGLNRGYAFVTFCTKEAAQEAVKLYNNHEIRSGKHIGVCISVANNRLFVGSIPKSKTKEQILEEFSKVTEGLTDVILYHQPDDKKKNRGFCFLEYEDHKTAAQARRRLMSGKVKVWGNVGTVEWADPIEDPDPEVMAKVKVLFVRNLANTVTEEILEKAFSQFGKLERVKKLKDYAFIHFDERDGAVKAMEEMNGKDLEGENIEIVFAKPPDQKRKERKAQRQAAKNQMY

The target in another experiment is T4, DAZ2/3 (Homo sapiens, UniProt Q9NR90).
T4 sequence: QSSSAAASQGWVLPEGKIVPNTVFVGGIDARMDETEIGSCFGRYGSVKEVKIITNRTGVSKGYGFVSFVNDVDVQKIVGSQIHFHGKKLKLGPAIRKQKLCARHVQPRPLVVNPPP

For the next experiment, the target named is T5, HTF9C (Homo sapiens, UniProt Q8IZ69).
T5 sequence: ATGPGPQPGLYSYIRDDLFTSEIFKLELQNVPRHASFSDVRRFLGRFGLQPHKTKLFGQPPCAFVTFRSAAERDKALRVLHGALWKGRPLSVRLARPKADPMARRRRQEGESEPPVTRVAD

EIF4B, sequence (P23588 75-190): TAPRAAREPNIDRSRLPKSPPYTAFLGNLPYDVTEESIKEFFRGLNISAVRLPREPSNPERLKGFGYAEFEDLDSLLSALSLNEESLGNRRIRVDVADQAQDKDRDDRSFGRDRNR
ELAVL3, sequence (Q14576 20-367): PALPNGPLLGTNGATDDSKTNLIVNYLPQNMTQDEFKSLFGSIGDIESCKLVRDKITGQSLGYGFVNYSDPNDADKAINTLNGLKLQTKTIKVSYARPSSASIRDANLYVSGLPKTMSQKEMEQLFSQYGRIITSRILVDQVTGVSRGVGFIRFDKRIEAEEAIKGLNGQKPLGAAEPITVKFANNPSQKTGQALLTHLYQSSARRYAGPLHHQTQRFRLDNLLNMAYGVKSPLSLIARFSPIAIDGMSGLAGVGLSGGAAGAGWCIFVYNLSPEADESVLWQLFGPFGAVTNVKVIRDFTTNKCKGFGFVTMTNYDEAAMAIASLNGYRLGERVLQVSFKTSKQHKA
HNRNPCL3/4, sequence (O60812 1-110): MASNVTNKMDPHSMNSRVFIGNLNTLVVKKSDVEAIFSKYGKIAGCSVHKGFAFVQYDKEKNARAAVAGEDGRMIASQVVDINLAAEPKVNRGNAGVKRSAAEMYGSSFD
hnRNP-CL1, sequence (O60812 1-110): as above
CPSF6, sequence (Q16630 60-180): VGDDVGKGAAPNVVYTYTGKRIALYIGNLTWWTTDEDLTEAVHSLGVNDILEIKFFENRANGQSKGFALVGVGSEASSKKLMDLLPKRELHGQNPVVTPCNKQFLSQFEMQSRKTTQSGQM

On to UGAGGUAGUAGGUUGUAUAGUU, for which the binding signal with hnRNP-M(3) came out at 22.8 ± 3.08 fluorescence intensity; with NONO it was 20.7 ± 2.69 fluorescence intensity; in the experiment with HNRNPCL3/4, 22.3 ± 2.99 fluorescence intensity; with ELAVL3, 476 ± 12.5 fluorescence intensity; in the experiment with CPSF6, 23 ± 8.56 fluorescence intensity; with hnRNP-CL1 it was 31.8 ± 10.7 fluorescence intensity. The binding signal worked out at 883 ± 50 fluorescence intensity in the experiment with EIF4B, 755 ± 86.6 fluorescence intensity with NSAP1 and 37.8 ± 6.41 fluorescence intensity with DAZ2/3.
Regarding CAGUGCAAUGAUGAAAGGGCAU, the binding signal with hnRNP-M(3) is 37.9 ± 1.35 fluorescence intensity; with HNRNPCL3/4, 29.9 ± 0.976 fluorescence intensity; with ELAVL3, 868 ± 33.5 fluorescence intensity; with CPSF6, 39.2 ± 6.51 fluorescence intensity; in the experiment with hnRNP-CL1, 23 ± 5.29 fluorescence intensity; in the experiment with EIF4B it was 1810 ± 123 fluorescence intensity. Further, the binding signal with HTF9C amounted to 52.8 ± 3.39 fluorescence intensity; with NSAP1 it was 398 ± 6.14 fluorescence intensity; in the experiment with DAZ2/3, 70.6 ± 0.849 fluorescence intensity.
Regarding UGAGGUAGUAGGUUGUGUGGUU, the binding signal with hnRNP-M(3) is 112 ± 17.8 fluorescence intensity; with NONO it was 62.6 ± 1.97 fluorescence intensity; with HNRNPCL3/4, 36.4 ± 6.48 fluorescence intensity; in the experiment with ELAVL3 it was 1280 ± 96.1 fluorescence intensity; with CPSF6, 32.1 ± 8.4 fluorescence intensity; in the experiment with hnRNP-CL1, 77.6 ± 17.1 fluorescence intensity. Besides, the binding signal in the experiment with EIF4B worked out at 2502 ± 2.61 fluorescence intensity; with HTF9C it was 182 ± 12.4 fluorescence intensity; with NSAP1, 1770 ± 45.4 fluorescence intensity; with DAZ2/3 it was 288 ± 6.91 fluorescence intensity.
Turning to AGAGGUAGUAGGUUGCAUAGUU, the binding signal came to 68.4 ± 19.5 fluorescence intensity in the experiment with hnRNP-M(3); 26.1 ± 4.07 fluorescence intensity with NONO; 1430 ± 30.2 fluorescence intensity with ELAVL3; 3250 ± 198 fluorescence intensity with EIF4B; 78 ± 2.68 fluorescence intensity in the experiment with HTF9C; 1900 ± 59.9 fluorescence intensity with NSAP1. In the experiment with DAZ2/3, the binding signal turned out to be 260 ± 18.7 fluorescence intensity.
For UAGCUUAUCAGACUGAUGUUGA, the binding signal came to 20.6 ± 3.13 fluorescence intensity with hnRNP-M(3); 22.52 ± 0.0849 fluorescence intensity in the experiment with HNRNPCL3/4; 508 ± 14.6 fluorescence intensity with ELAVL3; 36.4 ± 14.3 fluorescence intensity with CPSF6; 24.6 ± 5.08 fluorescence intensity with EIF4B; 42.1 ± 2.96 fluorescence intensity in the experiment with NSAP1. The binding signal with DAZ2/3 was 153 ± 9.91 fluorescence intensity.
In the case of UGAGGUAGUAGGUUGUAUGGUU, the binding signal in the experiment with hnRNP-M(3) stood at 78.7 ± 6.91 fluorescence intensity; in the experiment with NONO it was 41.2 ± 0.665 fluorescence intensity; with HNRNPCL3/4, 34.6 ± 6.43 fluorescence intensity; with ELAVL3, 1020 ± 53.3 fluorescence intensity; in the experiment with CPSF6, 26.1 ± 6.17 fluorescence intensity; with hnRNP-CL1, 43.3 ± 2.77 fluorescence intensity. For the same sequence, the binding signal in the experiment with EIF4B amounted to 2140 ± 29.2 fluorescence intensity; with HTF9C, 104.2 ± 0.884 fluorescence intensity; with NSAP1, 1830 ± 24.4 fluorescence intensity; with DAZ2/3, 151 ± 11.5 fluorescence intensity.

These data come from PMC11574364.
